# PubChem BioAssay (Tox21)
# Results filed as inconclusive are left out. Active and inactive are the calls of the source. Calls follow the shape of the dose curve; as a rule, active = well fitted cell-killing curve with a large enough effect in the repeat runs; inconclusive = weak or mixed curves; inactive = no such curve, though single readings can be large or run the other way.
# Assay: qHTS assay to identify small molecule antagonists of the peroxisome proliferator-activated receptor delta (PPARd) signaling pathway - cell viability counter screen (AID 743213); also: nearly all actives have a fitted effect of over 50% in size
# Conditions: PPARd-bla HEK293H viability, CellTiter-Glo luminescence, 17 h; series mostly up to 62 µM; viability change, negative = cytotoxic: at the top concentration
# Excerpt: U.S. Tox21 Program National Center for Advancing Translational Sciences [NCATS] NIH Chemical Genomics Center [NCGC] U.S. Environmental Protection Agency [EPA] National Institutes of Environmental Health Sciences [NIEHS] National Toxicology Program [NTP] U.S. Food and Drug Administration [FDA] Tox21 Assay Overview: The peroxisome proliferator-activated receptors (PPARs) are lipid-activated transcription factors of the nuclear receptor superfamily with three distinct subtypes namely PPAR alpha, PPAR delta (PPARd) and PPAR gamma. All these subtypes heterodimerizes with Retinoid X receptor (RXR) and have different physiological functions. […] To identify the compounds that inhibit PPAR-delta signaling, GeneBLAzer PPAR delta UAS-bla HEK293H cell line (Invitrogen, Carlsbad, CA, USA) containing a beta-lactamase reporter gene under the control of an Upstream Activator Sequence (UAS) was used to screen the Tox21 compound library. The cytotoxicity of the Tox21 compound library against the PPARd-bla cell line was tested in parallel by measuring the cell viability using CellTiter-Glo assay (Promega, Madison, WI) in the same wells.
# Tox21 Assay Protocol Summary: PPARd-bla cells were dispensed at 3000 cells/5uL/well in 1536-well black wall/clear bottom plates using a Multidrop Combi (Thermo Fisher Scientific, Waltham, MA) dispenser. After the assay plates were incubated at 37 C and 5% CO2 for 5 h, 23 nL of compounds dissolved in DMSO, positive controls or DMSO only was transferred to the assay plate by a Pintool station (Kalypsys, San Diego, CA), followed by addition of 1ul L165041 (300 nM, final concentration in the wells). The assay plates were incubated at 37 C for 17 h, and then 1 uL of LiveBLAzerTM B/G FRET substrate was added using a Bioraptr Flying Reagent Dispenser (FRD) workstation (Beckman Coulter, Indianapolis, IN, USA). The assay plates were incubated at room temperature for 2 h and fluorescence intensity was measured by an Envision plate reader (PerkinElmer, Shelton, CT). For cell viability readout that measures cytotoxicity, 3 ul/well of CellTiter-Glo reagent was added into the assay plates using a Bioraptr FRD. After 30 min incubation at room temperature, the luminescence intensity in the plates was measured using a ViewLux plate reader (PerkinElmer).
# % is scaled to controls: 0 for no effect and ±100 for the full control effect.
SMILES,outcome,"viability change, negative = cytotoxic"
CN(C)c1ccc(Cc2ccc(N(C)C)cc2)cc1,inactive,
CCCCCCCCCCO,inactive,
CC(C)OC(=O)COc1ccc(Cl)cc1Cl,inactive,
CCOCC(=O)O,inactive,
CC(C)CC(C)O (stereo not given),inactive,
CCO[Si](CCCN)(OCC)OCC,,0.573% (inactive)
C=C(C)CNCC,inactive,
CC(=O)OCCOC(C)=O,inactive,
CCc1ccccc1CC,,-6.24% [at 13.7 µM] (inactive)
Cc1ccc(S(=O)(=O)N=C=O)cc1,inactive,
C=C(C)[C@H]1CC=C(C)C(=O)C1,inactive,
CN(C)CCOC(=O)COc1ccc(Cl)cc1,inactive,
CN1C(=O)CC[C@H]1c1cccnc1,inactive,
O=C1CCCC1,inactive,
CC(=O)OC1CC(C)OC(C)O1 (stereo not given),,6.98% (inactive)
COc1ccc(OC)cc1,inactive,
CC(O)CC(C)(C)O (stereo not given),,-10.5% [at 80.4 µM] (inactive)
COc1ccc(N)c(C)c1,inactive,
O=C(O)Cn1c(=O)n(Cc2ccc(Br)cc2F)c(=O)c2ccc(Cl)cc21,inactive,
N[C@H](Cc1c[nH]c2ccccc12)C(=O)O,,-8.35% (inactive)

SMILES,outcome,"viability change, negative = cytotoxic"
CC(=O)OCc1ccccc1,inactive,
CC(=O)CC(C)(C)O,inactive,
Cc1ccc([N+](=O)[O-])cc1S(=O)(=O)O,,0.858% (inactive)
CN/C(=C\[N+](=O)[O-])NCCSCc1csc(CN(C)C)n1,inactive,
CC1(C)CC(N)CC(C)(CN)C1 (stereo not given),,-1.67% (inactive)
C=CC(=O)OCCC(=O)O,inactive,
CCCCCCCCCCCC(=O)OC,inactive,
c1ccc2c(c1)Cc1ccccc1-2,inactive,
NC(=S)NNC(N)=S,,5.61% (inactive)
C=CC(C)CCCC(C)(C)O (stereo not given),inactive,
CCCCCCCO,inactive,
Cc1ccc2ncccc2c1,inactive,
CC(CCO)CC(C)(C)C (stereo not given),inactive,
C=CC[N+](C)(C)CC=C,inactive,
CC(C)(C)c1cc(Cc2cc(C(C)(C)C)c(O)c(C(C)(C)C)c2)cc(C(C)(C)C)c1O,inactive,
CCO[Si](CCC#N)(OCC)OCC,inactive,
CC1(C)NC(=O)NC1=O,inactive,
NCCN1CCNCC1,inactive,
CCNc1ccccc1,inactive,
OCc1ccccc1,inactive,
